MCF10A rereplic: DNA re-replication induction in MCF 10a cells | MCF 10A DNA re-replication, Hoechst nuclear intensity, 48 h | AID 624296 | actives 2.9% (n = 350,000) | Potency, µM (titrated, usually from 46.1 µM), most hits filed as activators; note: nearly all actives have a fitted effect of over 50% in size
p53 reactivation: mutant p53 re-activation in reporter cells; H1299 p53-A138V BP100-luciferase reporter, luminescence, 24 h; Potency, µM (titrated, usually from 92.2 µM), hits mostly activators; actives 0.063% (n = 320,000); note: nearly all actives have a fitted effect of over 45% in size
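p53-null H1299 cells stably carrying temperature-sensitive p53-A138V and a BP100-luciferase reporter were pinned with compounds (4-point, 1:5 series) and held 24 hrs at 37 deg C. Luminescence was read 10 min after detection reagent.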
ELG1 DNA repair: blocks ELG1-dependent DNA repair in HEK293T cells. HEK293T ELG1-luciferase reporter, luminescence, 16 h; DNA damage induced by 5-fluorouridine. Potency, µM (series often up to 46.1 µM), hits mostly inhibitors. actives 2.3% (n = 330,000); note: nearly all actives have a fitted effect of over 55% in size
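Overnight (16 hr) co-exposure of 2,000 cells/well to 5-fluorouridine and compound at 37 °C preceded detection. Luciferase was quantified via ONE-Glo luminescence; loss of signal denotes inhibition.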
ELG1 genotoxic: induces genotoxicity in HEK293T cells with luciferase-tagged ELG1. HEK293T ELG1-luciferase reporter, luminescence, 16 h. actives 1.3% (n = 330,000). Potency, µM (highest dose often 46 µM), usual class: activators; note: nearly all actives have a fitted effect of over 60% in size
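After overnight (16 hr) compound treatment at 37 °C, ELG1-luciferase HEK293T cells were lysed with ONE-Glo; luminescence quantified 30 min later at room temperature.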
SW480 rerep: inducers of DNA re-replication in SW480 colon cancer cells. SW480 DNA re-replication, Hoechst DNA content imaging, 48 h. actives 1.8% (n = 340,000). Potency, µM (highest dose often 46.1 µM), hits mostly activators. AID 624297; note: nearly all actives have a fitted effect of over 55% in size
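Image-based read-out: total Hoechst fluorescence of nuclei (405 nm excitation, 500-530 nm emission), with hits raising the fraction of high-intensity nuclei. SW480 colon cells incubated 48 hr with compounds at 37 C.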
AT treatment: potential ataxia-telangiectasia treatments restoring KAP-1 phosphorylation; F2112 A-T fibroblasts, KAP-1 phosphorylation AlphaLISA; neocarzinostatin DNA damage 30 min before lysis; Potency, µM (top dose mostly 57.5 µM), usual class: activators; actives 0.19% (n = 320,000); note: nearly all actives have a fitted effect of over 45% in size
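ATM-like activity read as KAP-1 phosphorylation via AlphaLISA donor/acceptor antibody pairs after lysis and 6 hr at 25C. Cells were ATM-null patient fibroblasts (F2112, hTERT), dosed 60 min, then exposed to the DSB inducer NCS for 30 min.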
Of the large screens only hits and unclear results are named; the others gave an inactive call. In the library only some 7.1% were active in any assay of this set; here they are far more common. Calls come from the whole dose curve; as a rule, active = well fitted curve in the direction sought with a large enough effect; inconclusive = small, poorly fitted or top-dose-only effect, or another doubt; inactive = no such curve, though single readings can be large; an effect the other way counts as inactive or inconclusive.

Cc1ccc(OCC(=O)Nc2ccc(C)c(F)c2)c([N+](=O)[O-])n1	p53 reactivation inconclusive, ELG1 DNA repair inconclusive, ELG1 genotoxic inconclusive
Nc1ccc(-n2nc3ccccc3n2)cc1	MCF10A rereplic 23.1µM, SW480 rerep inconclusive (no result: p53 reactivation, ELG1 DNA repair, ELG1 genotoxic, AT treatment)
COC(=O)c1ccccc1NC(=O)N1CCc2ccc(NC(=O)c3ccccn3)cc2C1	SW480 rerep 18.4µM
CC(C)(C)NC(=O)NC(=O)COc1ccc(Br)cc1Br	p53 reactivation inconclusive, ELG1 DNA repair inconclusive, ELG1 genotoxic 2.1µM
COc1ccc(/C=C/C(=O)OCC(=O)Nc2ccc3c(c2)OCO3)cc1	none
Cc1ccc(-c2nnc(NC3CCCCC3)c3ccccc23)cc1S(=O)(=O)N1CCN(C)CC1	ELG1 DNA repair 23.1µM (no result: AT treatment)
COc1ccc(CN(C(=O)c2cc(=O)c3ccccc3o2)C2CCS(=O)(=O)C2)cc1 (stereo unspecified)	ELG1 DNA repair inconclusive
CC(OC(=O)C1CC1)C(=O)Nc1cccc(S(=O)(=O)N2CCOCC2)c1 (stereo unspecified)	none
Cc1nc(Cc2nnc(SCC(=O)N3CCN(c4ccc(O)cc4)CC3)o2)cs1	SW480 rerep 2.06µM
Cc1ccc(Cn2c(=N)n(CC(O)COc3ccccc3)c3ccccc32)cc1 (stereo unspecified)	ELG1 DNA repair inconclusive, SW480 rerep inconclusive
N/C(=N\OC(=O)c1ccccc1Br)c1cccc([N+](=O)[O-])c1	p53 reactivation inconclusive, ELG1 DNA repair inconclusive, ELG1 genotoxic 5.8µM
Clc1ccc(Br)cc1-c1nc(-c2ccncc2)no1	p53 reactivation inconclusive, ELG1 DNA repair inconclusive, ELG1 genotoxic 20.6µM
COc1ccc(-n2c(=S)[nH]c3cc(C(=O)Nc4ccc(F)cc4)ccc3c2=O)c(OC)c1	ELG1 DNA repair inconclusive, SW480 rerep inconclusive
CCCc1cc(C(=O)Nc2ccc(OC)cc2[N+](=O)[O-])cs1	ELG1 DNA repair inconclusive (no result: p53 reactivation)
Cc1nn(Cc2ccc(C(=O)NN)cc2)c(C)c1Cl	ELG1 DNA repair inconclusive
COc1ccc(-c2noc(-c3ccccc3-c3ccccc3)n2)cc1	none
CCOC(=O)Nc1ccc2c(c1)N(C(=O)CCN(CC)CC)c1ccccc1S2=O (stereo unspecified)	MCF10A rereplic inconclusive
Cc1c(C(=O)NCc2ccc3c(c2)OCO3)oc2ccc(S(=O)(=O)N3CCC(C)CC3)cc12	ELG1 DNA repair 8.2µM
Cc1ccc(-n2nc3c(c2NC(=O)CC(C)C)CS(=O)C3)cc1 (stereo unspecified)	none
COc1ccc(S(=O)(=O)N(C)c2ccc(C(=O)N3CCN(c4ccccc4)CC3)cc2)cc1OC	MCF10A rereplic inconclusive, ELG1 DNA repair 13µM
Cc1cc(C)c2c(N)c(C(=O)N/N=C/c3ccccc3)sc2n1	MCF10A rereplic 9.2µM, ELG1 DNA repair inconclusive, ELG1 genotoxic inconclusive, SW480 rerep 13µM
COc1ccc(-c2nc(CN3CCC(C(=O)N4CCOCC4)CC3)c(C)o2)cc1C	SW480 rerep 10µM
Cc1cc(=O)oc2c(C)c(OC(C)C(=O)NCc3ccccn3)ccc12 (stereo unspecified)	ELG1 DNA repair inconclusive
Cc1cc2sc(NC(=O)c3ccco3)nc2cc1Cl	ELG1 DNA repair inconclusive, ELG1 genotoxic inconclusive (no result: p53 reactivation)
CCN(C[C@H]1N[C@@](Cc2ccccc2)(C(=O)OC)[C@H]2C(=O)N(C)C(=O)[C@@H]12)C(=O)c1ccc(F)cc1	MCF10A rereplic 0.82µM
O=C(O)COCCN1CCN([C@@H](c2ccccc2)c2ccc(Cl)cc2)CC1	none (no result: p53 reactivation, ELG1 DNA repair, ELG1 genotoxic, AT treatment)
CCOc1ccc(C(CCc2ccccc2)NC(=O)c2ccccc2OC)cc1OCC (stereo unspecified)	MCF10A rereplic 20.6µM, ELG1 DNA repair inconclusive, SW480 rerep inconclusive
O=C(NC1CC1)c1scc2c1OCCO2	ELG1 DNA repair 16µM
O=C(CCN1C(=O)/C(=C/c2ccccc2)SC1=S)N[C@@H](CO)Cc1ccccc1	MCF10A rereplic inconclusive, p53 reactivation inconclusive, SW480 rerep inconclusive
O=C(Nc1cc(C(F)(F)F)ccc1N1CCOCC1)c1ccc(Br)o1	none (no result: p53 reactivation, ELG1 DNA repair, ELG1 genotoxic, AT treatment)
O=C(CCNS(=O)(=O)c1ccccc1)Nc1ccccc1	none
O=C(Nc1ccc2c(c1)OCCO2)c1cccnc1	p53 reactivation inconclusive, ELG1 DNA repair inconclusive, ELG1 genotoxic inconclusive

High-throughput results from PubChem.
